Hits are enriched below; roughly 3.7% of the tested compounds scored in any of these assays.
Mtb FBA inh = inhibits M. tuberculosis FBA enzyme. P9WQA3. purified M. tuberculosis FBA, fluorescence read-out. inhibition, % at 1 µM. hit rate 2.3% among 360,000. AID 588726; in the data active = inhibition above about 27%
Target sequence (P9WQA3 whole entry, looked up): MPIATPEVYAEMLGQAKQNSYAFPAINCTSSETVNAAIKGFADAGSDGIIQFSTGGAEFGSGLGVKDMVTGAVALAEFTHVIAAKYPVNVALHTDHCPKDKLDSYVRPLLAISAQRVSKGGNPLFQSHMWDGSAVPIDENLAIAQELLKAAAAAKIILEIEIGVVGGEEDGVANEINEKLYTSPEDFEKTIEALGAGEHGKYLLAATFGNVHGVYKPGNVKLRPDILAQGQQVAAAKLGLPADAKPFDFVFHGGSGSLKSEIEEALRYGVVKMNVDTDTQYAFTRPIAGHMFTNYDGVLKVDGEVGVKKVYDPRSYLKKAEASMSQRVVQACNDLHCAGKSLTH
UGM FP inh = inhibitors of M. tuberculosis UDP-galactopyranose mutase | purified UGM, fluorescence polarization probe displacement | hit rate 0.06% among 320,000 | inhibition, % at 10 µM | P9WIQ1 | AID 504406; in the data active = inhibition above about 10%, passing the limit was not always enough; inconclusive = no clear call, values can overlap the other calls
FadD28 FP inh = M. tuberculosis FadD28 bisubstrate binding inhibition. FadD28 bisubstrate probe binding, fluorescence polarization. inhibition, % at 12.5 µM. hit rate 0.22% among 360,000. AID 588549; in the data active = inhibition above about 8.5%, passing the limit was not always enough; inconclusive = no clear call, values can overlap the other calls
Rv3671c inh = inhibitors of M. tuberculosis serine protease Rv3671c; P9WHR9; inhibition, % at 5.96 µM; hit rate 0.048% among 320,000; in the data active = inhibition above about 38%;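 also: extracellular domain of Rv3671c used as enzyme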
GDH-TPI counter = inhibits GDH-TPI coupling enzymes, artifact for Mtb FBA screen. inhibition, % at 4.8 µM. GDH-TPI coupled enzyme counterscreen, NADH absorbance. hit rate 1.2% among 360,000; in the data active = inhibition above about 30%
Mtb betalactam = beta-lactam sensitization of Mtb H37Rv | AID 434955 | hit rate 0.27% among 330,000 | inhibition, % at 25 µM | M. tuberculosis H37Rv growth with meropenem, percent inhibition; call rule not given here;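 also: growth measured after seven days incubation then overnight dye step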
Large screens that a line does not name were inactive; ! = repeats disagree.

S=c1nccc(-c2ccc3c(c2)CCO3)[nH]1	GDH-TPI counter 49
Cc1onc(-c2ccccc2Cl)c1C(=O)Nc1cccc(-c2nc3ncccn3c2C)c1	Mtb FBA inh 175
CCc1ccc2c(CN3CCN(S(=O)(=O)c4ccc5c(c4)OCCO5)CC3)cc(=O)oc2c1	none
COc1cc(/C=N/NC(=O)c2cc(-c3ccc4c(c3)OCO4)n[nH]2)ccc1O	GDH-TPI counter 39
CCOc1ccc2cc(C(=O)c3ccccc3)c(=O)oc2c1	GDH-TPI counter 41
CCN1C=C(C(=O)OC)C(c2cccc(OC)c2OC)C(C(=O)OC)=C1	Mtb FBA inh 172
CCc1ccc(N(CC(=O)N2CCCC2)S(C)(=O)=O)cc1	none (no result: UGM FP inh, Rv3671c inh, Mtb betalactam)
CC(C)CC1(C2CCCC2)NC(=O)NC1=O (stereo not drawn)	none (no result: UGM FP inh, Rv3671c inh, Mtb betalactam)
O=C(N/N=C/c1cc([N+](=O)[O-])ccc1O)c1ccc2c(c1)OCCO2	GDH-TPI counter 32
CN(C)/C=C/c1onc(-c2c(F)cccc2Cl)c1C#N	GDH-TPI counter 31.4
Fc1ccc(C2=CC(c3ccc(Br)o3)n3ncnc3N2)cc1 (stereo not drawn)	Mtb FBA inh 43
CCCSC1=C(C#N)C(c2ccc(Cl)cc2Cl)CC(=O)N1 (stereo not drawn)	none
Clc1ccc(/C=N/c2c(-c3ccco3)nc3ccccn23)cc1	none
NNC(=O)c1ccc2nc(-c3ccc(Br)cc3)cn2c1	none
Cc1ccccc1OCC(=O)N1CCC2(CC1)CC(=O)c1ccccc1O2	none
CC1CCCCN1Cc1c(O)ccc2c(=O)c(-c3nc4ccccc4s3)c(N)oc12 (stereo not drawn)	FadD28 FP inh inconclusive, GDH-TPI counter 61
CC1(C)CC(=O)C=C(c2ccc3[nH]ccc3c2)C1	GDH-TPI counter 34
Cc1ccc(C)c(C(=O)OCC(=O)NC(=O)NCc2ccccc2)c1	none (no result: UGM FP inh, Rv3671c inh, Mtb betalactam)
COc1ccc(OC)c(CN2CCN(Cc3cc(=O)oc4cc(O)ccc34)CC2)c1	Mtb FBA inh 115
Cc1ccc(S(=O)(=O)/N=C2/NC(=O)/C(=C\c3cc(Br)cc(Br)c3O)S2)cc1	FadD28 FP inh 50.2 (no result: Rv3671c inh)
Oc1cccc2oc(=S)[nH]c12	none (no result: UGM FP inh, Rv3671c inh, Mtb betalactam)
CCCNC(=O)N(C)C[C@H]1Oc2ncc(Br)cc2C(=O)N([C@H](C)CO)C[C@H]1C	none (no result: UGM FP inh, Rv3671c inh, Mtb betalactam)
Cc1ccn2c(C(=O)N/N=C\c3cccs3)c(C)nc2c1	GDH-TPI counter 62.4
Cc1cc(=O)oc2cc(OC(C)C(=O)NCC3CCC(C(=O)O)CC3)ccc12 (stereo not drawn)	Mtb FBA inh 28
CC(C)(C)c1ccc(C(=O)/C=C2\NC(=O)CS2)cc1	GDH-TPI counter 48
O=[N+]([O-])c1ccc(N2N=C(c3ccccc3)CC2c2ccccc2O)cc1 (stereo not drawn)	none (no result: Rv3671c inh)
C(=N\Nc1nc2ccccc2[nH]1)/c1ccc2ncccc2c1	GDH-TPI counter 33.0
COc1ccc(CC(=O)Oc2ccc(C#N)cc2)cc1	none
O=c1[nH]ncc(N/N=C\c2ccncc2)c1Cl	GDH-TPI counter 44
COc1cccc(CNc2nc3cc(-c4ccccc4C)sc3c(=O)n2C)c1OC	none (no result: UGM FP inh, Rv3671c inh, Mtb betalactam)
CC(=O)Nc1cc(-c2ccccc2F)cn2c(-c3ccccc3)cnc12	none (no result: UGM FP inh, Rv3671c inh, Mtb betalactam)
Cc1ccc(-c2nnn(CC(=O)NC(=O)NC3CCCCC3)n2)cc1	none (no result: UGM FP inh, Rv3671c inh, Mtb betalactam)
COc1cccc(/C=N/Nc2ncnc3scc(-c4ccccc4)c23)c1OC	GDH-TPI counter 41
COc1ccccc1-c1coc2c(CN(C)C)c(O)ccc2c1=O	Mtb FBA inh 188
COCCCN1C(=O)c2ccc(C(=O)OCC(=O)N(CCC#N)c3cc(C)cc(C)c3)cc2C1=O	none
CC(C)C(NC(=O)CCNC(=O)c1ccc(C(C)(C)C)cc1)c1nc2ccccc2[nH]1 (stereo not drawn)	none
Cc1cc(/C=C2/C(=O)NN(c3ccccc3)C2=O)c(C)n1-c1ccc(O)cc1	none
O=P(Cc1cccc2ccccc12)(c1ccccc1)c1ccccc1	none (no result: UGM FP inh, Rv3671c inh, Mtb betalactam)
COc1ccc(OC)c2c1CCC1(C2)NC(=O)NC1=O (stereo not drawn)	none (no result: UGM FP inh, Rv3671c inh, GDH-TPI counter, Mtb betalactam)
Fc1cnc(N2CCOCC2)nc1N1CCc2ccccc21	none
FC(F)(F)c1cnc(N/N=C/c2ccncc2)c(Cl)c1	GDH-TPI counter 56.8
CC(C)C(=O)N1CCC1(C)C(=O)NCc1cc(Cl)ccc1F (stereo not drawn)	none (no result: UGM FP inh, Rv3671c inh, Mtb betalactam)
O=C(O)CCn1cc(/C=C\C(=O)c2ccc(Cl)cc2)c(-c2cccc(Br)c2)n1	GDH-TPI counter 38
CS(=O)(=O)Nc1cccc(-c2ccc3nncn3c2)c1	none (no result: UGM FP inh, Rv3671c inh, Mtb betalactam)
COc1ccc(C2=CC(=O)CC(C)(C)C2)cc1OC	GDH-TPI counter 35
CC(C)CCn1c(N)c(C(=O)OCC2CCCO2)c2nc3ccccc3nc21 (stereo not drawn)	Mtb FBA inh 134
CCn1c(O)c(/C=N/NC(=O)c2ccccc2)c(=O)[nH]c1=S	GDH-TPI counter 32
C#CCOc1c(Cl)cc(C2C3=C(CCCC3=O)N(CC(=O)O)C3=C2C(=O)CCC3)cc1OC	Mtb FBA inh 159
O=C(O)c1ccc(N=Nc2c(O)[nH]c3ccccc23)cc1	GDH-TPI counter 35.0
O=c1nc(N/N=C/c2ccccn2)cn[nH]1	none
COCCN(C(=O)c1ccccc1F)c1nnc(-c2ccc(OC)cc2)s1	none
COc1cc(/C=N/NC(=O)c2cnn3c(C)cc(-c4ccccc4)nc23)ccc1O	GDH-TPI counter 37
Cc1sc2ncnc(N3CCC(C(=O)Nc4nnc(SCc5ccccc5F)s4)CC3)c2c1C	Mtb FBA inh 138.1
CC1(C(=O)NS(=O)(=O)c2cccc(Cl)c2)CCN1C(=O)c1ccccc1 (stereo not drawn)	none (no result: UGM FP inh, Rv3671c inh, Mtb betalactam)
CNc1cncc(-c2cc(OC)ccc2OC)n1	none (no result: UGM FP inh, Rv3671c inh, Mtb betalactam)
C=CCn1ccc(=NC=C(C#N)C#N)c2ccccc21	UGM FP inh 35.7
Cc1ccc(SCC(=O)Nc2ccc(-c3nnc(-c4ccco4)o3)cc2)cc1	GDH-TPI counter 31
C[C@@H]1CN([C@@H](C)CO)C(=O)CCCn2cc(nn2)CO[C@H]1CN(C)S(=O)(=O)c1cn(C)cn1	none (no result: UGM FP inh, Rv3671c inh, Mtb betalactam)
COc1ccc(CN2C[C@@H](CO)O[C@@H](n3cnc4c(NCc5ccncc5)ncnc43)C2)cc1	none (no result: UGM FP inh, Rv3671c inh, Mtb betalactam)
COc1ccc(/C=C/C(=O)c2ccc(O)cc2)cc1	none
O[C@H]1C[C@H](c2ccc(Cl)cc2)N(CC2CCCCC2)C[C@@H]1n1cc(C2CC2)nn1	none (no result: UGM FP inh, Rv3671c inh, Mtb betalactam)
CNc1cnc(-c2ccc(F)c(F)c2F)cn1	Mtb FBA inh 166 (no result: UGM FP inh, Rv3671c inh, Mtb betalactam)
COc1ccccc1-c1nc(C#N)c(NCCCn2ccnc2)o1	Mtb FBA inh active
CCCCNC(=O)COn1nnc2ccc(S(=O)(=O)N3CCOCC3)cc21	none

Screens deposited in PubChem by several laboratories.
